Screens as filed in PubChem.
This is a sample that favours compounds with a hit; in the whole collection about 3.4% have one here.
Tau fibril FP – tau fibrillization inhibition (FP); K18 P301L tau heparin fibrillization, Alexa594 FP, 6 h; Potency, µM (highest dose often 57.7 µM), inactives show at the highest dose activity, negative = inhibition, actives largely listed as inhibitors; 280,000 tested, 0.39% active; AID 1468; also: nearly all actives have a fitted effect of over 55% in size
Target sequence (P10636 561-689 P618L limits assumed): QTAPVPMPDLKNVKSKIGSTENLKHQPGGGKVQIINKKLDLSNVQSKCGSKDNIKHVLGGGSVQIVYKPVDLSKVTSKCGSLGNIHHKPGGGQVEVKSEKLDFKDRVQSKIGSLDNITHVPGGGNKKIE
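Compound effects on tau fibrillization are measured by Alexa 594 fluorescence polarization (ex 555, em 632 nm). K18 P301L tau is used at 15 uM with 0.24 uM labeled tracer, and 20 uM heparin induces aggregation over 6 hr at 37 C.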
Tau fibril ThT – blocks human tau fibril formation measured by thioflavin T. P10636. recombinant tau K18 P301L, heparin-induced fibrillization, ThT fluorescence. Potency, µM (highest dose often 57.4 µM), inactives show at the top dose activity, negative = inhibition, hits mostly inhibitors. 270,000 tested, 2.1% active; also: nearly all actives have a fitted effect of over 55% in size
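Using a mix of unlabeled (15 uM) and Alexa 594-labeled (0.24 uM) tau K18 P301L, heparin-triggered fibrillization over 6 hr at 37 C was scored by ThT fluorescence.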
GoLoco inh red – inhibitors of human Gai1-RGS12 GoLoco interaction (red fluorophore) | Gai1:RGS12 GoLoco peptide FP, rhodamine, 10 min | Potency, µM (doses to about 61.6 µM), inactives show at the top dose activity, negative = inhibition, usual class: inhibitors | 230,000 tested, 0.44% active | AID 880; active = well fitted inhibition curve with a large enough effect, not every such curve was filed as active; inactive = no such curve, though single readings can be large or run the other way; also: nearly all actives have a fitted effect of over 30% in size
Target sequence (P63096 whole entry, looked up): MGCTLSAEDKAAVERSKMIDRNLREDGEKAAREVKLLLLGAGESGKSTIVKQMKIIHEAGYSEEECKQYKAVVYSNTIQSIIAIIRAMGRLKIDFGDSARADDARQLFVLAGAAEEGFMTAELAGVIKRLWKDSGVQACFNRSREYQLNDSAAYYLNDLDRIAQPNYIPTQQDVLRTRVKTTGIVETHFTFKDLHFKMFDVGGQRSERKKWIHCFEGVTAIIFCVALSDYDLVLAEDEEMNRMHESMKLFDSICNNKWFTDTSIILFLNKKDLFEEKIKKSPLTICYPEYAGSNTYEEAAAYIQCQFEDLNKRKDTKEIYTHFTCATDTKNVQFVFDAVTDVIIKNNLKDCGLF
KDM4E inh – blocks human JMJD2E demethylase activity. JMJD2E catalytic domain, FDH-coupled NADH fluorescence (FDH is formaldehyde dehydrogenase). 230,000 tested, 1.6% active. Potency, µM (doses to about 57.1 µM), without a hit: at the top dose activity change, negative = inhibition, most hits filed as inhibitors. B2RXH2; active = well fitted inhibition curve with a large enough effect, not every such curve was filed as active; inconclusive = small, poorly fitted or top-dose-only effect, or another doubt; inactive = no such curve, though single readings can be large or run the other way;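 also: 0% = wells with enzyme and -100% = buffer wells without enzyme; nearly all actives have a fitted effect of over 50% in size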
Tau fluor counter – counter-screen for tau fibril formation inhibitors; Potency, µM (highest dose often 57.7 µM), for the others: at the top dose activity change, negative = decrease; tau K18 P301L (four-repeat tau fragment) Alexa594 fluorescence, heparin fibrillization; AID 1463; 280,000 tested, 0.93% active; also: nearly all actives have a fitted effect of over 55% in size
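Human K18 P301L tau (15 uM unlabeled plus 0.24 uM Alexa 594-labeled, final) in 100 mM sodium acetate pH 7 was mixed with compound and 20 uM heparin and incubated 6 hr at 37 C.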
* = called active by the depositor; [ ] = another dose, or the depositor's remark. Unless noted, calls follow the shape of the dose curve; as a rule, active = well fitted curve in the direction sought with a large enough effect; inconclusive = small, poorly fitted or top-dose-only effect, or another doubt; inactive = no such curve, though single readings can be large; an effect the other way counts as inactive or inconclusive. Unless noted, % is scaled to controls: 0 for no effect and ±100 for the full control effect; potency is read from the fitted curve at half-maximal effect.

Screening CCOC(=O)c1cc(-c2ccc(OC)cc2)n(CCC(=O)NC2CCCCC2)c1C returned Tau fibril FP inconclusive, Tau fibril ThT -14.8% and Tau fluor counter -10.3%.
`CC(C)(C)c1ccc(C2C3=C(CCCC3=O)NC3=C2C(=O)c2ccccc23)cc1` (stereo not drawn) gave Tau fibril FP 11.3%, Tau fibril ThT inconclusive, GoLoco inh red 10.0%, KDM4E inh 0.7% and Tau fluor counter inconclusive.
`C/C(=N\Nc1nc(C)cc(C)n1)c1ccc(C)o1` gave Tau fibril FP -0.2%, Tau fibril ThT -0.7%, GoLoco inh red 7.1%, KDM4E inh -2.1% and Tau fluor counter 8.2%.
CCn1c(C)nc2cc(C(=O)N/N=C(\C)c3ccc(OC)cc3O)ccc21 was read as Tau fibril FP 10.9%, Tau fibril ThT inconclusive, GoLoco inh red 107.4%, KDM4E inh 12.6µM* and Tau fluor counter -10.8%.
Screening COc1ccc(Nc2nc(-c3ccc4c(c3)NC(=O)CO4)cs2)cc1 returned Tau fibril FP -1.6%, Tau fibril ThT 7.94µM*, GoLoco inh red 0.1%, KDM4E inh -5.9% and Tau fluor counter 12.6µM*[quencher].
For CC1=C(C(=O)Nc2ccccc2)C(c2ccc(C(=O)O)cc2)n2nc(SCC(=O)c3ccc(C)cc3)nc2N1 (stereo not drawn) the results were Tau fibril FP 3.0%, Tau fibril ThT 7.9% and Tau fluor counter -1.4%.
For Cc1[nH][nH]c(=O)c1C(c1ccc(-c2cccc(Cl)c2)o1)c1c(C)[nH][nH]c1=O the results were Tau fibril FP inconclusive, GoLoco inh red 7.9%, KDM4E inh inconclusive and Tau fluor counter inconclusive.
Screening Cc1[nH][nH]c(=O)c1C(c1ccc(-c2ccccc2C(=O)O)o1)c1c(C)[nH][nH]c1=O returned Tau fibril FP inconclusive, Tau fibril ThT 11.2µM*, GoLoco inh red -18.2%, KDM4E inh 23.1% and Tau fluor counter -7.9%.
Screening Cc1ccn2c(Nc3ccc4c(c3)OCCO4)c(-c3ccc(Cl)s3)nc2c1 returned Tau fibril FP inconclusive, Tau fibril ThT inconclusive and Tau fluor counter 7.08µM*[quencher].
CC(C)n1c(O)c(N=Nc2ccc(Cl)c(C(=O)O)c2)c2ccccc21 was read as Tau fibril FP -2.4%, Tau fibril ThT 15.8µM*, GoLoco inh red -3.7%, KDM4E inh -0.1% and Tau fluor counter -0.2%.
For O=[N+]([O-])c1ccc(C2=NN(CCO)C(=Nc3ccc(OC(F)(F)F)cc3)SC2)cc1 the results were Tau fibril FP 14.1%, Tau fibril ThT 14.1µM*, GoLoco inh red 4.5%, KDM4E inh -4.0% and Tau fluor counter inconclusive.
O=C(Cc1ccc2c(c1)OCCO2)c1c(O)cc(O)cc1O was read as Tau fibril FP 7.9%, Tau fibril ThT -14.2%, GoLoco inh red 1.9%, KDM4E inh -6.5% and Tau fluor counter -28.8%.
For CCOC(=O)c1c(CSC(=N)N)n(-c2ccc(Br)cc2)c2cc(Br)c(OC(C)=O)cc12 the results were Tau fibril FP inconclusive, Tau fibril ThT 15.8µM*, GoLoco inh red 0.4%, KDM4E inh inconclusive and Tau fluor counter inconclusive.
`O=C(O)CC/C(=C\c1ccc(N2CCCC2)c([N+](=O)[O-])c1)c1nc2ccccc2s1` gave Tau fibril FP -11.5%, Tau fibril ThT 4.47µM*, GoLoco inh red 10.4%, KDM4E inh 8.1% and Tau fluor counter -23.9%.
For CN(CCC#N)C(=O)COC(=O)c1c2c(nc3ccccc13)/C(=C/c1ccco1)CC2 the results were Tau fibril FP inconclusive, Tau fibril ThT inconclusive, GoLoco inh red 30.2%, KDM4E inh 25.1µM* and Tau fluor counter inconclusive.
For O=C(/C=C/c1cccc([N+](=O)[O-])c1)c1ccccc1 the results were Tau fibril FP 9.7%, Tau fibril ThT inconclusive, GoLoco inh red 1.8%, KDM4E inh 4.1% and Tau fluor counter -8.2%.
Cc1nn(-c2nc(-c3ccc(F)cc3)cc(C(F)(F)F)n2)c(C)c1Br was read as Tau fibril FP -2.4%, Tau fibril ThT inconclusive and Tau fluor counter -20.5%.
For Cc1ccc(NC2=C/C(=N\S(=O)(=O)c3cccs3)c3ccccc3C2=O)c(C)c1 the results were Tau fibril FP 2.0%, Tau fibril ThT inconclusive, GoLoco inh red 10.0%, KDM4E inh -2.3% and Tau fluor counter inconclusive.
`N#C/C(=C/c1ccc(N2CCCCCC2)o1)c1cccc(F)c1` gave Tau fibril FP inconclusive, Tau fibril ThT 14.1µM*, GoLoco inh red 83.8%, KDM4E inh -0.2% and Tau fluor counter inconclusive.
Screening C=C(C)COc1ccc(-c2[nH]ncc2Oc2ccccc2OC)c(O)c1 returned Tau fibril FP inconclusive, Tau fibril ThT inconclusive, GoLoco inh red 3.9%, KDM4E inh inconclusive and Tau fluor counter 14.1µM*[quencher].
`Cc1ccc(NC(=O)c2c(C)cc(C)nc2SCC(=O)Nc2ccc(Br)cc2)cc1` gave Tau fibril FP inconclusive, Tau fibril ThT 8.7% and Tau fluor counter -15.1%.
For Cc1ccc(C(=O)Nc2nnc(S(=O)(=O)N3CCN(c4ccc(F)cc4)CC3)s2)cc1 the results were Tau fibril FP 6.4%, Tau fibril ThT 2.51µM* and Tau fluor counter -17.1%.
Cc1cc(C)c(C(=O)/C=C/c2ccco2)c(=O)[nH]1 was read as Tau fibril FP inconclusive, Tau fibril ThT 22.4µM*, GoLoco inh red -5.5%, KDM4E inh inconclusive and Tau fluor counter -22.9%.
NC(=S)N/N=C/c1ccccc1O was read as Tau fibril FP 2.6%, Tau fibril ThT -10.3%, GoLoco inh red 17.4%, KDM4E inh inconclusive and Tau fluor counter -1.0%.
Screening COc1cc(NC(=O)C2CCCN(S(=O)(=O)c3cn(C)cn3)C2)cc(OC)c1 (stereo not drawn) returned Tau fibril FP 10.4%, Tau fibril ThT 2.2% and Tau fluor counter 7.3%.
Screening CC1=C(C#N)c2nc(N)c(C#N)c(C)c2/C1=C\c1ccc(-c2ccccc2C(=O)O)o1 returned Tau fibril FP inconclusive, Tau fibril ThT 8.91µM*, GoLoco inh red 54.8%, KDM4E inh inconclusive and Tau fluor counter inconclusive.
For CC(C)(C)OC(=O)N1CCC(c2nnc(SCc3ccccc3)o2)CC1 the results were Tau fibril FP 0.3%, Tau fibril ThT -21.3% and Tau fluor counter -23.1%.
`COc1cccc(CNC(=O)c2cc(C)nc3c2c(C)nn3-c2cccc(F)c2)c1` gave Tau fibril FP -17.5%, Tau fibril ThT -16.7% and Tau fluor counter inconclusive.
Screening Cn1c(=O)c2sccc2n2c(CCCC(=O)Nc3ccc(Oc4ccccc4)cc3)nnc12 returned Tau fibril FP 2.5%, Tau fibril ThT -6.1% and Tau fluor counter -24.9%.
O=c1cc(-c2ccccc2)oc2cc(O[C@@H]3O[C@H](CO)[C@@H](O)[C@H](O)[C@H]3O)c(O)c(O)c12 was read as Tau fibril FP -0.1%, Tau fibril ThT inconclusive, GoLoco inh red -1.5%, KDM4E inh 12.6µM* and Tau fluor counter -29.7%.
For CCC1=NN2C(=N)/C(=C\c3ccc(SCc4ccco4)o3)C(=O)N=C2S1 the results were Tau fibril FP 6.1%, Tau fibril ThT 10µM*, GoLoco inh red 182.2%, KDM4E inh -9.0% and Tau fluor counter -28.7%.
`COc1cccc(NC(=O)Nc2ccc(C(C)(C)C)cc2)c1` gave Tau fibril FP inconclusive, Tau fibril ThT -9.5%, GoLoco inh red -1.7%, KDM4E inh -7.5% and Tau fluor counter 28.2µM*[quencher].
Screening O=S(=O)(O)c1cc(O)c2c(N=Cc3ccccc3O)cc(S(=O)(=O)O)cc2c1 returned GoLoco inh red -33.5%[14.2 µM].
